PubChem BioAssay (NCATS)
Records with an inconclusive call do not appear. A call without a number means that no potency is given here. Unmarked numbers belong to inactive results. Active and inactive are the calls of the source. Calls come from the whole dose curve; as a rule, active = well fitted curve in the direction sought with a large enough effect; inconclusive = small, poorly fitted or top-dose-only effect, or another doubt; inactive = no such curve, though single readings can be large; an effect the other way counts as inactive or inconclusive.

How the values were obtained:
[1] = biological target: Cellular tumor antigen p53 (Homo sapiens) (UniProt P04637); experiment: Primary qHTS for small molecule compounds that upregulate eGFP-tagged delta133p53alpha (in N-terminal) cells. (AID 2060322); conditions: NCI-H358 eGFP-delta133p53alpha fluorescence, 24 h; activation: hits give high values; note: nearly all actives have a fitted effect of over 75% in size; note: potency is the fitted concentration of half-maximal effect;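 for activation: cells pre-induced with doxycycline then dosed without doxycycline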
Chain of Cellular tumor antigen p53 (Homo sapiens) (P04637 whole entry, looked up): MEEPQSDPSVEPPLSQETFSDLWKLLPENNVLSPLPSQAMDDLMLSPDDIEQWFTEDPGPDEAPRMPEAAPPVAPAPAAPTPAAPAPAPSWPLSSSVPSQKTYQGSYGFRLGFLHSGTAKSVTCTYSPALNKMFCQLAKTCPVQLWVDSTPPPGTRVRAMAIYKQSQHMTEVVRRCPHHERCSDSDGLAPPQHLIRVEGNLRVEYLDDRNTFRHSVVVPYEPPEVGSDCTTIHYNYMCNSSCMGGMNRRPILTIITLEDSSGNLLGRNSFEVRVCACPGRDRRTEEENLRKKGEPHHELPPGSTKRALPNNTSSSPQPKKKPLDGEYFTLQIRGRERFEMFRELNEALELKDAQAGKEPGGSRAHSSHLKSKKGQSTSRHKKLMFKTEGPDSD
How it was run: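 NCI-H358 cells pre-induced 24 h with 10 ng/ml doxycycline for eGFP-delta133p53alpha, plated dox-free and exposed 24 h at 37C to titrated compounds. Fixed, Hoechst-stained; gated GFP peak intensity by laser scanning cytometry, normalized to DMSO (0%) and 57.5 uM 5-azacytidine (100%).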

[2] = biological target: Aldehyde dehydrogenase, mitochondrial (Homo sapiens) (UniProt P05091); experiment: qHTS for Inhibitors of the Aldehyde Dehydrogenase Family (ALDH2) Primary screen (AID 2061308); conditions: ALDH2 enzyme inhibition qHTS, 1536-well; series mostly up to 56 µM; note: nearly all actives have a fitted effect of over 55% in size
[3] = biological target: Retinaldehyde dehydrogenase 3 (Homo sapiens) (UniProt P47895); experiment: qHTS for Inhibitors of the Aldehyde Dehydrogenase Family (ALDH1A3) Primary screen (AID 2061315); conditions: ALDH inhibition qHTS; series mostly up to 56 µM

Compound	activation [1] [%]	Potency [2]	Potency [3]	Potency [1]	activity change, negative = inhibition [2]	activity change, negative = inhibition [3]
CC1(C)C2CC[C@@]34CC(CC[C@H]3[C@]2(C)CC[C@@H]1O[C@@H]1O[C@H](CO)[C@@H](O)[C@H](O)[C@H]1O)[C@](C)(O)C4 (some centres not stated)	-22.1	inactive	inactive			
Cc1cc2sc(NC(=O)Cc3ccccc3)nc2cc1Cl	-6.25	inactive	inactive			
C=C[C@H]1[C@H](O[C@@H]2O[C@H](CO)[C@@H](O)[C@H](O)[C@H]2O)OC=C(C(=O)OC)[C@H]1CCO	-7.63	inactive	inactive			
C=C1CC2(C(=O)O)CC1CCC2C1(C)CCCC2(C)C(=O)OC(O)C21 (configuration not stated)	-6.87	inactive	inactive			
Nc1ncnc2c1c(-c1ccc(Cl)cc1)nn2-c1cccc(-c2cnnn2Cc2cccc(-c3ccccc3)c2)c1	8.04	inactive	inactive			
COc1c(C)c2c(c(O)c1C/C=C(\C)CC/C=C(\C)CCC(=O)O)C(=O)OC2	6.11	inactive	inactive			
COc1ccc(C(OC2OC(CO)C(O)C(O)C2O)C(C)O)cc1 (configuration not stated)	9.82	inactive	inactive			
c1ccc(Cc2ncc3c(n2)CCNCC3)cc1	7	inactive	inactive			
C/C1=C/CCC2=CC(OC2=O)C(C)(C)/C=C/C1=O (configuration not stated)		inactive	inactive	4.26 µM (active)		
CC1(C)OC(=O)C(OCC2CC2)=C1c1ccc(S(C)(=O)=O)cc1	-2.33	inactive	inactive			
CCN1CCC[C@@H]1CNC(=O)c1ccc2c(c1)NC(=O)c1cccc(C)c1S2	19.7	inactive	inactive			
CC12CCC(OC3OC(CO)C(O)C(O)C3OC3OC(CO)C(O)C(O)C3O)CC1CCC1C2CCC2(C)/C(=C3/COC(=O)C3)CCC12O (configuration not stated)	-0.763	inactive	inactive			
CN(C)CC1CCn2c(c(C3=C(c4cn(C)c5ccccc45)C(=O)NC3=O)c3ccccc32)C1 (configuration not stated)		inactive	inactive	34.3 µM (active)		
CC(C)CC(=O)OC1OC=C(CO[C@@H]2O[C@H](CO)[C@@H](O)[C@H](O)[C@H]2O)C2CC(O)C(O)(CO)C12 (some centres not stated)	15.2	inactive	inactive			
OC[C@@]1(O)CO[C@@H](OC[C@H]2O[C@@H](OCc3ccccc3)[C@H](O)[C@@H](O)[C@@H]2O)[C@@H]1O	-13.7	inactive	inactive			
O=C(CCO[C@@H]1O[C@H](CO)[C@@H](O)[C@H](O)[C@H]1O)c1ccc(O)cc1	-6.87	inactive	inactive			
C=C1C(=O)O[C@@H]2C[C@@H](C)[C@]34C[C@]5(C(=O)O[C@H]6CC(C)=C([C@H](C)CCCO)[C@H](OC(=O)C(C)CC)[C@H]65)[C@@H](C(C)=C3C[C@@H]12)[C@H]4OC(C)=O (some centres not stated)		inactive	inactive	6.3 µM (active)		
CC(=O)O[C@@H]1[C@@H](O)[C@H](O[C@H]2CC[C@]34C[C@]35CC[C@]3(C)[C@@H]([C@@]6(C)CC[C@@H](C(C)(C)O)O6)[C@@H](O)C[C@@]3(C)[C@@H]5C[C@H](O[C@@H]3O[C@H](CO)[C@@H](O)[C@H](O)[C@H]3O)[C@H]4C2(C)C)OC[C@H]1O	15	inactive	inactive			
O=C(Cc1ccc(-c2ccccc2)cc1)NC1CCC1	-1	inactive	inactive			
Fc1ccccc1-c1nc2ccn(Cc3ccc(-c4ccc(C(F)(F)F)cc4C(F)(F)F)nn3)cc-2n1	17	inactive	inactive			
CC(=O)OC/C(=C/C(=O)O)CC[C@@H]1C(C)=CC(=O)[C@@H]2C(C)(C)CCC[C@@]12C	-23.7	inactive	inactive			
Cc1cccc(N(C)C(=S)Oc2ccc3c(c2)CCC3)c1	-3	inactive	inactive			
COc1cccc(NCCC2(c3ccccc3)CC(C)(C)OC(C)(C)C2)c1		inactive	inactive	21.7 µM (active)		
C[C@@H]1CCC2C(C)(C)[C@H](O)CC[C@]2(C)[C@@]12Cc1c(O)cc3c(c1O2)CN([C@@H](CCC(=O)O)C(=O)O)C3=O (some centres not stated)	-9.16	inactive	inactive			
C=C1CCC2C(C)(C(=O)O)CCCC2(C)C1CC/C(C)=C\CO (configuration not stated)	15.2	inactive	inactive			
CC1CCC2C(C(=O)O)=CC3CC(C)(C)CC132 (configuration not stated)	2.29	inactive	inactive			
C=C(C(=O)O)C1CCC2(C)CCC(O)C(=C)C2C1 (configuration not stated)	9.82	inactive	inactive			

Compound	activation [1] [%]	Potency [2]	Potency [3]	Potency [1]	activity change, negative = inhibition [2]	activity change, negative = inhibition [3]
COC(=O)C1=CO[C@@H](O[C@@H]2O[C@H](CO)[C@@H](O)[C@H](O)[C@H]2O)[C@@H]2C(C)CC(=O)[C@]12O (some centres not stated)	1.79	inactive	inactive			
CC(=O)OC1C[C@@]2(C)[C@@H](CC[C@@H](C)[C@]23Cc2c(O)cc4c(c2O3)CNC4=O)C(C)(C)[C@@H]1O (some centres not stated)	9.92	inactive	inactive			
O=C(Nc1ccc(N2C(=O)[C@@H]3[C@H](C2=O)[C@@H]2C=C[C@H]3C2)c(Cl)c1)c1ccccn1	-11.7	inactive	inactive			
OC[C@H]1O[C@@H](OC[C@H]2O[C@@H](OCc3ccccc3)[C@H](O)[C@@H](O)[C@@H]2O)[C@H](O)[C@@H](O)[C@@H]1O	-3.82	inactive	inactive			
CC(=O)OC1CC(=O)C2(C)C3CC4=C(OC(C)CC4=O)OC3(C)CCC2C1(C)C (configuration not stated)	-6.11	inactive	inactive			
C=C1C(=O)O[C@H]2C3=C(C)CCC[C@]3(C)C(=O)C[C@@H]12		inactive	inactive	15.1 µM (active)		
C/C1=C\CCC2=C[C@@H](OC2=O)c2c(C)coc2C1	13.4	inactive	inactive			
O=C1COC2(CCN(S(=O)(=O)c3ccc(-c4ccc5cccnc5c4)cc3)CC2)CN1C1CC1	-15.7	inactive	inactive			
COC1CC(=O)C23C(=O)NC(CC(C)C)C2C(C)C(C)=CC3/C=C(\C)CCC(O)C1O (configuration not stated)	23.7	inactive	inactive			
CCOC(=O)c1ccc(OCCN2C[C@H](O)[C@@H](O)[C@H](O)[C@H]2CO)cc1	-6.33	inactive	inactive			
CCCOc1ccc(S(=O)(=O)N2CCN(CCO)CC2)cc1-c1nc2c(CCC)cn(CC)c2c(=O)[nH]1	-0.893	inactive	inactive			
C/C=C/C1=CC2=CC(=O)C(C)(O)C(OC(=O)c3c(C)cc(O)cc3O)C2CO1 (configuration not stated)	-12.2	inactive	inactive			
CC(=O)O[C@@H]1C[C@@H](OC(C)=O)C(C)(C)/C=C/[C@H](C)[C@H](OC(C)=O)[C@@]2(O)C[C@H](C)[C@H](OC(=O)c3ccccc3)[C@@H]2/C=C/1C	-3.82	inactive	inactive			
OC[C@H]1O[C@@H](OCCc2ccc(O)cc2)[C@H](O[C@@H]2OC[C@](O)(CO)[C@H]2O)[C@@H](O)[C@@H]1O	1.79	inactive	inactive			
C[C@@H]1O[C@@H](O[C@H]2[C@H](O[C@H]3[C@H](O)[C@@H](C(=O)O)O[C@@H](O[C@H]4CC[C@@]5(C)C(CC[C@]6(C)C5CC[C@]57OC[C@@]8(CCC(C)(C)CC85)[C@H](O)C[C@]76C)C4(C)C)[C@@H]3O[C@@H]3O[C@H](CO)[C@@H](O[C@@H]4OC[C@@H](O)[C@H](O)[C@H]4O)[C@H](O)[C@H]3O)O[C@H](CO)[C@H](O)[C@@H]2O)[C@H](O)[C@H](O)[C@H]1O (some centres not stated)	-6.87				5.88% [at 11.2 µM]	-5.39% [at 11.2 µM]
CC1=C2C[C@H]3O[C@@]3(C)CCC3O[C@@]3(C)C[C@@]2(O)OC1=O (some centres not stated)	-2.29	inactive	inactive			
CC1(CO)CC2C(O)C(=O)C3(CO)CC3(C)C2C1 (configuration not stated)	-2.29	inactive	inactive			
O=C(NCCO)c1cccc(-c2cc(Nc3ccc(OC(F)(F)F)cc3)ncn2)c1	1.79	inactive	inactive			
COc1ccc(S(=O)(=O)N2CCC[C@H]2C(=O)Nc2cc(C)cc(C)c2)cc1	-17.2	inactive	inactive			
C/C=C(/C=C(C)/C=C/C=C/C=C(\C)C(=O)C12OC1C(O)(CCO)NC2=O)C(=O)OC (configuration not stated)	-13.7	inactive	inactive			
COc1cc(C(=O)NC2CCN(C)CC2)ccc1Nc1ncc2c(n1)N(C1CCCC1)CC(F)(F)C(=O)N2C	29.5	inactive	inactive			
CCC(C)C(C(=O)O)N1Cc2c(OCC=C(C)C)c(C)c(OC)c(C(=O)O)c2C1=O (configuration not stated)	5.34	inactive	inactive			
C[C@@H]1CC[C@]2(C(=O)O[C@@H]3O[C@H](CO[C@@H]4O[C@H](CO)[C@@H](O)[C@H](O)[C@H]4O)[C@@H](O)[C@H](O)[C@H]3O)CC[C@]3(C)C(=CCC4[C@@]5(C)CC[C@H](O)[C@](C)(C(=O)O)C5CC[C@]43C)[C@@H]2[C@]1(C)O (some centres not stated)	-6.11	inactive	inactive			
CC(C)(O)C1=CCC23COC(C2)C(O)(C(=O)O)CCC13 (configuration not stated)	-6.87	inactive	inactive			
O=C(/C=C/c1ccc(O)cc1)O[C@@H]1C[C@@](O)(C(=O)O)C[C@@H](O)[C@@H]1O	3.82	inactive	inactive			
COC1=CC(=O)C[C@@H](C)[C@]12Oc1cc(OC)cc(OC)c1C2=O	4.58	inactive	inactive			
COc1c2c(c(C)c3c1C(=O)OC3)O[C@@]1(C)CC(O)C(C(C)(C)O)[C@](C)(CCC(=O)O)[C@H]1C2 (some centres not stated)	-9.16	inactive	inactive			
